Source: PubChem BioAssay (Sanford-Burnham Center for Chemical Genomics)
CYP2C9 act: human CYP2C9 activators, primary screen, biochemical, luminescence; Cytochrome P450 2C9 (Homo sapiens), P11712; recombinant CYP2C9, luciferin-H conversion; stronger effect = higher value; factor 1 = untreated enzyme, 0 = blocked; activation factor at 5 µM; 96,000 compounds, 1.4% hits; AID 1024, 2008;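 active = activation factor of 2 or more for CYP2C9 at a 5 µM dose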;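 note: 0 = sulfaphenazole-blocked wells and 1 = vehicle-only wells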
CYP2C19 inh: blockers of cytochrome P450 2C19 activity – biochemical, luminescence, ADME assay, primary screen; P33261; CYP2C19 Supersomes, luciferin-H EGE luminescence, 30 min; inhibition, % at 5 µM; 96,000 compounds, 21% hits; AID 778, 2007;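 active = CYP2C19 inhibition above a set limit at 5 µM in the primary screen, cut at about 50% in these data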;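 note: plate controls were negative control wells for no effect and 2.5 mM tranylcypromine positive control for full effect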
Target sequence (P33261 whole entry, looked up): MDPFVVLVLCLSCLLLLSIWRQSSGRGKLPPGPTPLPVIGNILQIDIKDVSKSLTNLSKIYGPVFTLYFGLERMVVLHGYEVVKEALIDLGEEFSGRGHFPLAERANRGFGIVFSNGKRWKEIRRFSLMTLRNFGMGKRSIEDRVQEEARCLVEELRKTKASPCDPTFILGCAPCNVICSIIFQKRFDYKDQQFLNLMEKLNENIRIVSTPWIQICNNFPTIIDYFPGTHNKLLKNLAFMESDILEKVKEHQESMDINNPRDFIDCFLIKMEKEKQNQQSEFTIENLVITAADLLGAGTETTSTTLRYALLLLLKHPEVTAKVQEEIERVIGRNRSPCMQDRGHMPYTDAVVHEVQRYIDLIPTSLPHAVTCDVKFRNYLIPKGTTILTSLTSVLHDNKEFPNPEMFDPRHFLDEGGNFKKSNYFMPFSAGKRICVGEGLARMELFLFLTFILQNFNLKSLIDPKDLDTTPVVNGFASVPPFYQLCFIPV
CYP2C19 activ: human CYP2C19 activators, primary screen, biochemical, luminescence. activation factor at 5 µM. Cytochrome P450 2C19 (Homo sapiens), P33261. 96,000 tested, under 10 active. recombinant CYP2C19, luciferin-H EGE luminescence; stronger effect = higher value; 0 = fully inhibited enzyme, 1 = untreated enzyme;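 active = activation factor of at least 2 at 5 µM in the primary screen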;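 note: 0 = wells with 2.5 mM tranylcypromine and 1 = vehicle-only wells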
PLAP activator: PLAP enzyme activators, biochemical, luminescence, HTS | Alkaline phosphatase, placental type (Homo sapiens), P05187 | purified PLAP enzyme, luminescent substrate read-out; stronger effect = higher value | activation fold at 20 µM | 96,000 compounds, 1.2% hits | AID 696, 2007; in the data active = activation fold above about 2
CYP2C9 inhib: blockers of cytochrome P450 2C9 activity – biochemical, luminescence, ADME assay, primary screen; P11712; AID 777, 2007; inhibition, % at 5 µM; 96,000 compounds, 20% hits; CYP2C9 Supersomes, luciferin-H conversion;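 active = blocking of liver enzyme CYP2C9 beyond about 50% at 5 µM, limit read from the data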
* marks the source's active call; other numbers are inactive results. Rows were chosen to be rich in hits. Some 31% of all compounds tested hit in one or more screens of this group.

For O=C(NCCCn1ccnc1)c1noc2c1CCc1ccccc1-2 the results were CYP2C9 act 0.5, CYP2C19 inh 83.1*, CYP2C19 activ 0.2, PLAP activator 1 and CYP2C9 inhib 50.2*.
Fc1ccccc1/C=C1\CCCC2=C1Nc1nnnn1C2c1ccccc1F (centres undefined) was read as CYP2C9 act 1.1, CYP2C19 inh 9.1, CYP2C19 activ 0.9, PLAP activator 0.8 and CYP2C9 inhib -6.4.
COc1ccc2cc(C(=O)c3ccccc3)c(=O)oc2c1 was read as CYP2C9 act 1.5, CYP2C19 inh 92.2*, CYP2C19 activ 0.1, PLAP activator 1 and CYP2C9 inhib -52.2.
Cc1noc(/C=C/N(C)C)c1S(=O)(=O)NC1CCCCC1 was read as CYP2C9 act 0.7, CYP2C19 inh 25.5, CYP2C19 activ 0.7, PLAP activator 1.1 and CYP2C9 inhib 29.7.
`CCN(CC)CCCNC(=O)C1c2cc(OC)c(OC)cc2C(=O)N(C)C1c1cccs1` (centres undefined) gave CYP2C9 act 0.8, CYP2C19 inh 74.5*, CYP2C19 activ 0.3, PLAP activator 1.3 and CYP2C9 inhib 19.1.
For CC(C)CCNC(=O)C(c1ccco1)N(Cc1cccs1)C(=O)Cn1nnc2ccccc21 (centres undefined) the results were CYP2C9 act 0.4, CYP2C19 inh 73.2*, CYP2C19 activ 0.3, PLAP activator 0.9 and CYP2C9 inhib 59.0*.
Screening O=C(C1CCCN(S(=O)(=O)c2cccc3nsnc23)C1)N1CCc2ccccc2C1 (centres undefined) returned CYP2C9 act 0.8, CYP2C19 inh 44.2, CYP2C19 activ 0.6, PLAP activator 1.2 and CYP2C9 inhib 15.2.
`COc1ccc(C(=O)c2ccccc2Cl)cc1` gave CYP2C9 act 2.5*, CYP2C19 inh 81.3*, CYP2C19 activ 0.2, PLAP activator 0.9 and CYP2C9 inhib -154.0.
`CCOC(=O)C1=C(N)OC2=C(C(=O)CC(C)(C)C2)C1C1CCCCC1` (centres undefined) gave CYP2C9 act 0.4, CYP2C19 inh 24.0, CYP2C19 activ 0.8, PLAP activator 1 and CYP2C9 inhib 56.1*.
For Cc1cc(C(=O)OCc2nnc(-c3ccccc3)o2)c(C)n1-c1ccccc1 the results were CYP2C9 act 0.4, CYP2C19 inh 45.6, CYP2C19 activ 0.5, PLAP activator 1.3 and CYP2C9 inhib 64.0*.
Cc1ccc(C)c(Cc2c(C)nc3c(C(=O)NCc4ccc5c(c4)OCO5)cnn3c2C)c1 was read as CYP2C9 act 0.1, CYP2C19 inh 42.9, CYP2C19 activ 0.6, PLAP activator 1.4 and CYP2C9 inhib 86.6*.
`COC(=O)c1sc2ncccc2c1OCc1ccc(Cl)cc1` gave CYP2C9 act 0.9, CYP2C19 inh -5.4, CYP2C19 activ 1.1, PLAP activator 1 and CYP2C9 inhib 11.3.
For N#Cc1ccc(C2=NC(C(F)(F)F)(C(F)(F)F)c3c(n(Cc4ccco4)c(=O)[nH]c3=O)N2)cc1 the results were CYP2C9 act 0, CYP2C19 inh 32.3, CYP2C19 activ 0.7, PLAP activator 1.1 and CYP2C9 inhib 96.4*.
`CCn1c2ccccc2c2cc(NC(C)=O)ccc21` gave CYP2C9 act 0.7, CYP2C19 inh 98.5*, CYP2C19 activ 0, PLAP activator 0.8 and CYP2C9 inhib 29.7.
CCOC(=O)Nc1ccc2c(c1)Sc1ccccc1N2C(=O)CCN1CCOCC1 was read as CYP2C9 act 0.6, CYP2C19 inh 60.5*, CYP2C19 activ 0.4, PLAP activator 1.4 and CYP2C9 inhib 36.7.
Cc1nc2ccccc2c2oc(C(=O)NCC3COc4ccccc4O3)cc12 (centres undefined) was read as CYP2C9 act 0.6, CYP2C19 inh 5.3, CYP2C19 activ 0.9, PLAP activator 1.5 and CYP2C9 inhib 35.8.
Screening COc1cc2c(=O)n(CCCN3CCOCC3)c(=S)[nH]c2c(OC)c1OC returned CYP2C9 act 0.9, CYP2C19 inh 0.9, CYP2C19 activ 1, PLAP activator 1.2 and CYP2C9 inhib 5.6.
`Cc1ccc(NC(=O)c2ccc(CSc3nnc(-c4ccncc4)n3C)cc2)cc1` gave CYP2C9 act 0.3, CYP2C19 inh 21.7, CYP2C19 activ 0.8, PLAP activator 1 and CYP2C9 inhib 65.8*.
`CC1(C)CC(=O)C2=C(C1)NC(SCC(N)=O)=C(C#N)C21CCCCC1` gave CYP2C9 act 0.9, CYP2C19 inh -1.4, CYP2C19 activ 1, PLAP activator 1.1 and CYP2C9 inhib 7.1.
`Cn1c(CN2CCOCC2)nnc1SCC(=O)NCCc1ccccc1` gave CYP2C9 act 1.4, CYP2C19 inh -7.7, CYP2C19 activ 1.1, PLAP activator 1.1 and CYP2C9 inhib -36.4.
Screening c1ccc(-c2nnc(-c3ccco3)o2)cc1 returned CYP2C9 act 1.1, CYP2C19 inh 50.5*, CYP2C19 activ 0.5, PLAP activator 0.9 and CYP2C9 inhib -14.6.
Screening O=C(CCCOc1ccccc1)Nc1ccc2c(c1)OCCO2 returned CYP2C9 act 0.4, CYP2C19 inh 81.1*, CYP2C19 activ 0.2, PLAP activator 0.8 and CYP2C9 inhib 55.4*.
Screening Cc1ccc(F)c(NC(=O)C2CCCCC2C(=O)O)c1 (centres undefined) returned CYP2C9 act 1, CYP2C19 inh -4.0, CYP2C19 activ 1, PLAP activator 1 and CYP2C9 inhib -2.4.
For CC(CCc1ccccc1)NC(=O)c1ccccc1 (centres undefined) the results were CYP2C9 act 0.1, CYP2C19 inh 66.4*, CYP2C19 activ 0.3, PLAP activator 1.1 and CYP2C9 inhib 91.3*.
Screening O=C(Cn1c(C(=O)N2CCN(C3CCCC3)CC2)cc2sccc21)c1ccccc1 returned CYP2C9 act 0.6, CYP2C19 inh 80.0*, CYP2C19 activ 0.2, PLAP activator 1.2 and CYP2C9 inhib 39.9.
Screening COc1ccc(CNc2nc(NCc3ccc(OC)c(OC)c3)n(C(=O)c3cccs3)n2)cc1OC returned CYP2C9 act 0.3, CYP2C19 inh 26.6, CYP2C19 activ 0.7, PLAP activator 1 and CYP2C9 inhib 71.4*.
For COc1ccc(OC)c2c(C)cc(N3CCN(C(=O)c4ccc(F)cc4)CC3)nc12 the results were CYP2C9 act 0.8, CYP2C19 inh 3.3, CYP2C19 activ 1, PLAP activator 1.6 and CYP2C9 inhib 19.1.
`O=C1C2CCCN2C(c2ccccc2F)N1c1ccc(F)cc1` (centres undefined) gave CYP2C9 act 0.8, CYP2C19 inh 23.1, CYP2C19 activ 0.8, PLAP activator 1.6 and CYP2C9 inhib 16.3.
O=C(N1CCN(c2cccc(Cl)c2)CC1)C1(S(=O)(=O)c2ccc(Cl)cc2)CC1 was read as CYP2C9 act 0.8, CYP2C19 inh 56.7*, CYP2C19 activ 0.4, PLAP activator 1.7 and CYP2C9 inhib 22.4.
`COc1ccc(NCc2nnc(SCC(=O)Nc3cc(C)cc(C)c3)o2)cc1` gave CYP2C9 act 1, CYP2C19 inh 20.2, CYP2C19 activ 0.8, PLAP activator 1.1 and CYP2C9 inhib 3.9.
